# From PubChem
# In the library only some 3.6% were active in any assay of this set; here they are far more common.
# mHTT CaM bind: mHTT-calmodulin interaction abrogation; AID 1671202; inhibition, % at 15 µM; P42858; 3.6% of 190,000 active; AlphaScreen His-mHTT/GST-CaM binding, luminescence;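 further: 0% = both proteins with DMSO and 100% = one protein alone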
# Pf apPOL inh: Pf-apPOL DNA polymerase inhibition | inhibition, % at 10 µM | 0.25% of 210,000 active | Recombinant Pf-apPOL, molecular beacon fluorescence, 1.5 h
# Active calls of the source: *; . = no result given; ! = a repeat was not active. No stated cut-off is given here; in the data, active means inhibition above about 50%; inactive means the rest.
SMILES,mHTT CaM bind,Pf apPOL inh
CC(C)(C)C(=O)Nc1cc(NC(=O)C(C)(C)C)cc(C(=O)Nc2ccccc2)c1,12,2
O=C1C=CC(=O)N1c1cc(Sc2ccc(F)cc2)cc([N+](=O)[O-])c1,85*,5
CCn1c(C2CCN(C(=O)CCc3ccc(OC)cc3)C2)nc2cccnc21 (stereo not given),-7,-1
Cc1cccc(CS(=O)(=O)N2CC(c3nc(Cc4ccccc4)no3)C2)c1,-13,-8
CCc1ccc(OCC(=O)Nc2ccc(N3CCOCC3)c(Cl)c2)cc1,-2,-4
N=C1S/C(=C\c2ccco2)C(=O)N1c1nonc1N,93*,1
O=C(Nc1ccc(F)cc1)NC12CC3CC(CC(C3)C1)C2,-2,2
CSc1cccc(NC(=O)c2ccc(Cl)cc2)c1,-10,-3
Cc1ccnc(NC(c2cccnc2)c2ccc3cccnc3c2O)c1 (stereo not given),100*,4
O=C(Nc1ccccc1)C1CCN(c2cccc(Cl)c2)C1=O (stereo not given),-5,-1
COc1ccc(Nc2ncc3c(n2)CCN(Cc2ccc(N(C)C)cc2)C3)c(OC)c1,36,-7
Cc1c(C(=O)Nc2ccccc2C(=O)NCc2ccccc2)cccc1[N+](=O)[O-],-5,-2
COc1cc(OC)c(NC(=O)C2c3ccccc3C(=O)N3CCc4ccccc4C23)cc1Cl (stereo not given),46,-1
CCNC(=O)N1CCCC(c2cccc(C(=O)NCc3ccc(OC(C)C)cc3)c2)C1 (stereo not given),34,2
CC1CN(S(=O)(=O)Cc2ccccc2)CC1c1nc(-c2ccccc2)no1 (stereo not given),-39,0
CN(C)c1ccc(-c2nc(-c3ccc(=O)n(C)c3)no2)cc1,9,5
O=C(CSc1ccc([N+](=O)[O-])cc1Cl)NCc1ccccc1,.,-1
Cc1nc2c(C(=O)NC3CCCCC3)cnn2c(C)c1Cc1cccc(Br)c1,43,-4
COc1ccc(-c2oc3c(c2C#CC(C)(C)O)C(OCCO)CC3)cc1 (stereo not given),1,-9
CC(C)C[C@@H](COCc1cccc(Cl)c1)N1CCN(C(=O)c2cccc(C(F)(F)F)c2)CCC1=O,87*!,-3
Cc1ccccc1N=c1scc(-c2ccccc2)n1Cc1ccco1,73*,0
COc1ccccc1N1CCN(S(=O)(=O)c2ccc(OC)c([N+](=O)[O-])c2)CC1,14,-5
O=C(NCc1ccc(N2CCOCC2)cc1)c1cc2cn(C3CC3)cc2s1,21,8
COc1ccc(NC(=O)c2ccc(N3CCN(Cc4ccccc4)CC3)c([N+](=O)[O-])c2)cc1,14,-7
CC1C(c2ccc(N(C)C)cc2)NC(c2ccc(N(C)C)cc2)C(C)C1O (stereo not given),17,-9
SMILES,mHTT CaM bind,Pf apPOL inh
COc1ccc(OC)c(NC(=O)N2CCC3(CC2)Nc2ccccc2-n2cccc23)c1,54*,9
COc1ccc(N2CC(c3nnc(NC(=O)Cc4cccc(OC)c4)o3)CC2=O)cc1 (stereo not given),53*,-3
CC1C(=O)N(c2cccc(F)c2)CCN1C(=O)c1ccc(Cl)cc1Cl (stereo not given),-3,-3
Clc1ccc2c(c1)C1CC(c3cccnc3)=NN1C1(CCCCC1)O2 (stereo not given),51*,-23
Cc1ccc(C(=O)NCCC2CCN(C(=O)c3ccc(C)cc3)CC2)cc1,4,3
O=C(c1ccc(F)cc1)N1CCC(CCOc2ccccc2F)CC1,4,-3
COc1cccc(-c2nc(C3CCN(C(=O)c4ccc(Cl)c(Cl)c4)CC3)no2)c1,97*,2
COc1ccc(NC(=O)Cn2ccc3c(=O)[nH]ccc32)cc1Cl,24,78*
Cc1cccc(N2C(=O)NC(=O)/C(=C\c3cn(CC(=O)N4CCOCC4)c4ccccc34)C2=O)c1,-2,-5
CCOc1ccc(NC(=O)c2c(NC(=O)CN3CCN(C)CC3)sc3c2CCC3)cc1,1,-6
COc1cc([N+](=O)[O-])ccc1-c1ccc(C(=O)Nc2cccnc2)o1,61*,0
COc1cc(OC)c2ccc(=O)oc2c1C(CCN1CCCC1)c1ccc(N(C)C)cc1 (stereo not given),46,0
COc1cc(Nc2nc(-c3ccc(F)cc3)cs2)c(OC)cc1Cl,7,-1
COc1ccccc1C1CC(c2ccc(C)cc2)=NN1C(=O)CN1CCOCC1 (stereo not given),50,-5
NNC(=O)c1c(NC(=O)c2ccccc2)sc2c1CCC2,64*,-9
Fc1ccccc1OCCSc1nc2ccccc2[nH]1,-19,0
O=C1c2ccccc2C(=O)c2c1oc1c3c(ccc21)OCN(CC1CCCO1)C3 (stereo not given),40,10
N#CC1=C2NC(=O)c3c(sc4c3CCCCC4)N2C2=C(C(=O)CCC2)C1c1cccnc1 (stereo not given),37,0
O=C(NCc1ccc(F)cc1)C1CCc2nc(N3CCOCC3)ncc2C1 (stereo not given),8,-21
Cc1cc2ccccc2n1-c1ccc(C(N)=O)s1,46,-4
CCC(=O)N1CCc2cc(Br)cc(S(=O)(=O)Nc3cccc(CC)c3)c21,0,-10
Cc1ccc(Cn2c(=O)cc(C(=O)N3CCC4(CC3)OCCO4)c3ccccc32)cc1,59*,1
COc1ccc(C=C2Oc3cc(C)cc(O)c3C2=O)c(OC)c1OC,75*,-5
Cc1ccsc1C(=O)N1CCC(c2nc(-c3ccccc3)n[nH]2)CC1,3,1
CCOC(=O)C(C)Oc1ccc2c(c1)OC(=Cc1cccc(OC)c1OC)C2=O (stereo not given),0,-5
SMILES,mHTT CaM bind,Pf apPOL inh
COc1ccc(S(=O)(=O)NCc2ccc(S(N)(=O)=O)cc2)cc1,-2,-5
Cc1ccnc(N2CCCC(C(=O)N3CCCCCC3)C2)n1 (stereo not given),-2,-4
Cc1ccc(OCCCN2CCOCC2)c(C)c1,-2,-4
Brc1ccc2c(c1)C1CC(c3cccs3)=NN1C1(CCCC1)O2 (stereo not given),72*,-3
CC(C)CC(=O)N1CCc2c(c(C(=O)NCc3ccccc3)nn2C)C1,18,-7
Cc1n[nH]c(C)c1Sc1ccccc1N=Cc1cc(Br)ccc1O,58*,-2
O=[N+]([O-])c1cccc2c1NC(c1ccc(Br)cc1)C1CC=CC21 (stereo not given),82*,1
O=C1C2=C(Nc3ccccc3SC2c2ccc([N+](=O)[O-])cc2)c2ccccc21 (stereo not given),66*,-7
CC(C)NC(=O)N1CCCC(c2cccc(C(=O)NCc3ccc(C(F)(F)F)cc3)c2)C1 (stereo not given),6,-1
CCCn1cc2c3c(cccc31)CN(C(=O)c1ccccc1OC)CC2,58*,-5
COc1ccc2c(c1)CN(c1cccc(C(=O)O)c1)CO2,2,-1
COc1ccc(C2CC(=O)C3=C(C2)Nc2ccccc2NC3c2ccccc2Br)cc1 (stereo not given),12,-7
c1ccc(OCCCOc2ccccc2)cc1,-124,-2
CCN1CCN(C/C=C/c2ccccc2)CC1,-6,-2
CCN1C=C(Cc2ccccc2C)C2=C(C1)C(c1ccccc1C)C(C#N)=C(N)O2 (stereo not given),64*,-5
COc1ccccc1C1CC(c2ccccc2F)=NN1C(=O)CN1CCCCC1 (stereo not given),26,-3
COc1ccccc1OCC(O)CN1CCN(c2ccc(F)cc2)CC1 (stereo not given),-14,-10
Cc1ccc(Nc2nc(-c3ccccc3)cs2)cc1Cl,54*,-7
O=[N+]([O-])c1cc(Cl)c(-n2cccc2)cc1N1CCOCC1,.,-4
Cc1csc(SCc2cc(=O)c(OC(=O)c3cccc([N+](=O)[O-])c3)co2)n1,2,13
Clc1ccc(-c2nnn(CN3CCCCC3)n2)cc1,-7,0
CC(=O)Nc1ccc(S[C@@H](CCN2CC[C@H](C(C)(C)C)CCC2=O)c2ccccc2)cc1,61*,-1
